Measurements reported in article PMC3218832.

Assays:
Experiment in all cases: protein binding microarray; high values mean tight binding
Conditions in all cases: dsDNA, one strand shown
RELARELA (p65 homodimer) = RELARELA (p65 homodimer) (Homo sapiens, UniProt Q04206 1-307)
p50p50 homodimer = p50p50 homodimer (Homo sapiens, UniProt P19838 7-356)
p52p52 homodimer = target: T1, p52p52 homodimer (Homo sapiens, UniProt Q00653 4-332)
T1 sequence: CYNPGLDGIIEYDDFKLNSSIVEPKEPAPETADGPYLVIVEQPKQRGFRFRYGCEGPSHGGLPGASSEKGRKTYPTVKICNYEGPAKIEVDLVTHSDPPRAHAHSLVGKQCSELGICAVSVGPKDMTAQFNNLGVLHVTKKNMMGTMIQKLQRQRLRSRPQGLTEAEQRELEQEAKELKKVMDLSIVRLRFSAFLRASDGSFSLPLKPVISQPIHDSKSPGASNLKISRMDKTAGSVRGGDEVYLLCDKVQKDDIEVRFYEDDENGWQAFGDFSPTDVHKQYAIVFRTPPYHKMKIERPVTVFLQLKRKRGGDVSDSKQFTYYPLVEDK

[1] = target: RELA (p65) subunit of heterodimer;p50 subunit (Homo sapiens;Homo sapiens, UniProt Q04206;P19838 1-307;7-356)
Chain of RELA (p65) subunit of heterodimer;p50 subunit (Q04206 1-307, chain 1 of 2): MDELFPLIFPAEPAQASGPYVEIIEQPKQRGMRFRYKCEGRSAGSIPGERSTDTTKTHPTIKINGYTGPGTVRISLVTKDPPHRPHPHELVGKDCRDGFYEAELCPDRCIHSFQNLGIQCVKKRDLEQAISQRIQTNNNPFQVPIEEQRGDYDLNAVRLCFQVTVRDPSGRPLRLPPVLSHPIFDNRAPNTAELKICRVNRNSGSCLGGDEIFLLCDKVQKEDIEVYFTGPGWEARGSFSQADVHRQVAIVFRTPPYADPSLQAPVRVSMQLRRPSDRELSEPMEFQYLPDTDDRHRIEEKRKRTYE
Chain of RELA (p65) subunit of heterodimer;p50 subunit (P19838 7-356, chain 2 of 2): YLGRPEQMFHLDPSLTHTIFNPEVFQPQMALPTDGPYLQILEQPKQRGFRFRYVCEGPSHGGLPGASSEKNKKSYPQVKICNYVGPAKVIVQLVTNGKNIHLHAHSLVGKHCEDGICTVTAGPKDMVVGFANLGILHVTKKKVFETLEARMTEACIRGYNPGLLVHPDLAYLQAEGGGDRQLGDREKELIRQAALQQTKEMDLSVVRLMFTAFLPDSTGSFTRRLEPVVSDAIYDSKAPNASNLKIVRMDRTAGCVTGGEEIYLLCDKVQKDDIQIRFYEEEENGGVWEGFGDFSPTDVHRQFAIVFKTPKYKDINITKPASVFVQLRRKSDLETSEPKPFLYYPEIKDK

[2] = target: RELA (p65) subunit of heterodimer;p52 subunit (Homo sapiens;Homo sapiens, UniProt Q04206;Q00653 1-307;4-332)
RELB subunit;p50 subunit = RELB subunit;p50 subunit (Homo sapiens;Homo sapiens, UniProt Q01201;P19838 120-401;7-356)
RELB subunit;p52 subunit = target: T2, RELB subunit;p52 subunit (Homo sapiens;Homo sapiens, UniProt Q01201;Q00653 120-401;4-332)
T2 sequence 1: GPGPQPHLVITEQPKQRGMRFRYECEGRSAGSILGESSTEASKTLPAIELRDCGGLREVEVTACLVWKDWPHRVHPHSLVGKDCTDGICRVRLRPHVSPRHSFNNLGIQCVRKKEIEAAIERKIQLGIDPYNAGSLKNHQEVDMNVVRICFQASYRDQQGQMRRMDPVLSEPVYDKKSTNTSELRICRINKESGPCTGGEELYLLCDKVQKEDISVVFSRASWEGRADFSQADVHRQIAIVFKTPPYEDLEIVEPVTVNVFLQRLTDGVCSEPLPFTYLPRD
T2 sequence 2: T1 sequence

[3] = target: C-Rel subunit;p50 subunit (Homo sapiens;Homo sapiens, UniProt Q04864;P19838 1-285;7-356)
[4] = target: T3, C-Rel subunit;p52 subunit (Homo sapiens;Homo sapiens, UniProt Q04864;Q00653 1-285;4-332)
T3 sequence 1: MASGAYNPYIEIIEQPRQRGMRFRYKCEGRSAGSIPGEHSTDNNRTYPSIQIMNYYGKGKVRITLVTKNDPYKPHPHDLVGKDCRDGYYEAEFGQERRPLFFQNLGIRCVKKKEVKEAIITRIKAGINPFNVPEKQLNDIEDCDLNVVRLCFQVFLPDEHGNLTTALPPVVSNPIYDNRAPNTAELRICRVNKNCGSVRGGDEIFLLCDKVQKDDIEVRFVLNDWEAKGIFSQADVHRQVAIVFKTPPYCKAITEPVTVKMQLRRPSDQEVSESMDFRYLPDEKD
T3 sequence 2: T1 sequence

Chain of p50p50 homodimer (P19838 7-356): as the sequence (P19838 7-356, chain 2 of 2) above
Chain of RELARELA (p65 homodimer) (Q04206 1-307): as the sequence (Q04206 1-307, chain 1 of 2) above

| Sequence | binding signal (RELARELA (p65 homodimer)) [z-score] | binding signal (p50p50 homodimer) [z-score] | binding signal (p52p52 homodimer) [z-score] | binding signal [1] [z-score] | binding signal [2] [z-score] | binding signal (RELB subunit;p50 subunit) [z-score] | binding signal (RELB subunit;p52 subunit) [z-score] | binding signal [3] [z-score] | binding signal [4] [z-score] |
| --- | --- | --- | --- | --- | --- | --- | --- | --- | --- |
| GAAAGTGTCCT | 0.0215 | -1.58 | -0.464 | -0.843 | -0.45 | -0.858 | -0.525 | -0.958 | -0.375 |
| GAGAGGGTCCC | -0.00134 | -0.361 | -0.132 | -0.312 | -0.187 | -0.0754 | -0.109 | -0.406 | -0.351 |
| CGGTGCCTCCT | -0.441 | -0.702 | -0.485 | -0.873 | -0.611 | -0.763 | -0.769 | -1.19 | -0.785 |
| GAAGAAATCCC | 1.23 | 0.872 | 0.93 | 0.96 | 0.759 | 0.876 | 0.618 | 0.892 | 0.641 |
| AGAGGTTCCCC | 0.439 | 1.06 | 1.33 | 1.54 | 1.33 | 1.41 | 1.64 | 1.37 | 1.14 |
| CGAGGTGCCCT | -0.746 | -1.52 | -0.61 | -0.798 | -0.84 | -0.973 | -0.87 | -1.16 | -0.789 |
| AAATATGTCCT | -0.0065 | -1.09 | -0.534 | -0.78 | -0.678 | -0.828 | -0.738 | -0.967 | -0.696 |
| CAGAACTTCCC | 1.94 | 0.457 | 0.196 | 0.921 | 0.329 | 0.182 | 0.0935 | 0.664 | 0.413 |
| CAGGGGACCCT | -0.887 | 0.487 | 0.583 | 0.0452 | 0.384 | 0.29 | 0.53 | -0.293 | -0.0494 |
| GGAATGCCCCC | 2.8 | 1.02 | 1.8 | 2.08 | 2.18 | 1.13 | 1.75 | 1.61 | 2.48 |
| AGAAATACCCT | 0.554 | 1.28 | 1.33 | 1.55 | 1.35 | 1.21 | 1.27 | 0.817 | 1.68 |
| CGGGTATTCCT | 1.71 | 0.73 | 1.4 | 0.593 | 1.06 | 0.353 | 0.712 | 0.468 | 1.22 |
| CGAAAGATCCC | 0.0219 | -0.089 | -0.151 | -0.0254 | -0.0507 | 0.0265 | -0.282 | -0.258 | -0.147 |
| CAAAGTACCCC | 0.144 | 0.83 | 0.509 | 0.648 | 0.795 | 1.07 | 1.19 | 0.721 | 0.588 |
| CAGAGTGCCCT | -0.65 | -1.13 | -0.629 | -0.784 | -0.964 | -0.897 | -0.973 | -0.975 | -0.713 |
| AAAGGACTCCT | -0.688 | -1.11 | -0.681 | -0.94 | -0.976 | -1.07 | -0.964 | -1.03 | -0.758 |
| AGATATTCCCC | 1.8 | 1.31 | 2.2 | 2.03 | 1.99 | 1.8 | 1.96 | 1.64 | 1.71 |
| CAAAGCCTCCC | -0.873 | -0.992 | -0.631 | -0.874 | -0.823 | -0.859 | -0.707 | -1.19 | -0.839 |
| AAGTGTTCCCC | 0.872 | 0.916 | 0.928 | 1.24 | 0.915 | 1.13 | 1.14 | 1.33 | 0.844 |
| AGAGGTGTCCT | -0.184 | -1.69 | -0.541 | -0.927 | -0.707 | -0.854 | -0.664 | -1.22 | -0.658 |
| AAATAATTCCT | 0.497 | -0.505 | -0.44 | -0.41 | -0.399 | -0.654 | -0.671 | 0.179 | -0.124 |
| GGAGGCGCCCC | -0.259 | -0.0933 | -0.0824 | -0.062 | 0.0158 | 0 | 0.214 | -0.156 | -0.0409 |
| GGAAGTATCCT | -0.066 | -1.38 | -0.457 | -0.799 | -0.877 | -1.12 | -0.866 | -1.09 | -0.681 |
| AAGATTTCCCC | 2.26 | 1.48 | 2.39 | 2.11 | 2 | 2.3 | 2.17 | 1.73 | 2.03 |
| CGAGAGCCCCT | -0.807 | 0.741 | 0.297 | 0.363 | 0.418 | 0.502 | 0.576 | 0.0988 | 0.379 |
| AAAAACATCCT | -0.23 | -0.94 | -0.575 | -0.766 | -0.82 | -0.865 | -0.741 | -1.09 | -0.784 |
| CGATAAGCCCC | -0.417 | 0.756 | 0.22 | 0.383 | 0.238 | 0.334 | 0.409 | 0.25 | 0.31 |
| GAAGGCCCCCC | -1.44 | 0.635 | 0.244 | 0.456 | 0.62 | 0.366 | 0.671 | 0.408 | 0.0615 |
| GGGTGAATCCT | 0.03 | 0.0518 | 0.368 | -0.186 | 0.102 | -0.241 | -0.135 | -0.176 | -0.138 |
| CAATTCCTCCT | 0.0653 | -1.06 | -0.655 | -0.688 | -0.609 | -0.871 | -0.932 | -0.776 | -0.597 |
